BAZ2B inh – inhibitors of human BAZ2B bromodomain; AlphaScreen BAZ2B-H3K14Ac peptide displacement; Potency, µM (doses to about 114 µM), usual class: inhibitors; 360,000 tested, 4.4% active; further: nearly all actives have a fitted effect of over 60% in size
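BAZ2B 50 nM plus b-H3(5-23)K14Ac 50 nM, PBS pH 7.4/0.01% Tween-20, 30 min RT; compound added (max 110 uM), 30 min RT; streptavidin donor/Ni-chelate acceptor beads 10 ug/mL final, 20 min dark; AlphaScreen read.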
Sfp PPTase inh – Sfp phosphopantetheinyl transferase inhibition; Biochemical Sfp PPTase activity, qHTS; Q9F4F7; Potency, µM, usual class: inhibitors; 310,000 tested, 3.5% active;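 further: the enzyme is Sfp with the accession as filed and its product quenches rhodamine fluorescence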
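Compounds were incubated with enzyme (final 15 nM) for 15 min at room temperature before substrate addition started the reaction. Fluorescence at 525 nm excitation, 598 nm emission was recorded immediately and after 30 minutes.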
JMJD2A Tudor – JMJD2A Tudor domain (human) inhibition. O75164. AlphaScreen JMJD2A-Tudor / H3K4me3 peptide binding. Potency, µM (titrated, usually from 114 µM), usual class: inhibitors. 390,000 tested, 4.4% active; further: nearly all actives have a fitted effect of over 50% in size
HP1b binding inh – inhibitors of HP1-beta chromodomain binding to methylated histone tails. AID 540317. Potency, µM (doses to about 114 µM), usual class: inhibitors. 390,000 tested, 0.56% active. AlphaScreen HP1-beta / biotin-H3K9me3 peptide binding; further: nearly all actives have a fitted effect of over 70% in size
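Compound inhibition of the preformed complex between 50 nM HP1-beta and 50 nM biotinylated H3K9me3 peptide was read by AlphaScreen. Buffer was PBS pH 7.4 with 0.01% Tween-20. Incubations ran 30 min at room temperature, with 10 ug/mL donor/acceptor beads.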
G9a block – G9a (human) methyltransferase inhibition | Q96KQ7 | G9a H3K9 monomethylation, AlphaScreen, 2 h | Potency, µM (highest dose often 102 µM), most hits filed as inhibitors | 350,000 tested, 8.8% active; further: nearly all actives have a fitted effect of over 75% in size
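Step 1: enzyme (final 20 nM) with compound, 15 min RT. Step 2: substrate peptide 500 nM and SAM 20 uM, 2 h RT. Step 3: anti-H3K9me1 antibody and AlphaScreen beads, 10 min, then plate read.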
Large screens that a line does not name were inactive; ! = a repeat was not active. An excerpt weighted towards active compounds, which were near 12% of everything screened. The call rests on the fitted dose curve; in most records, active means well fitted curve in the direction sought with a large enough effect; inconclusive means small, poorly fitted or top-dose-only effect, or another doubt; inactive means no such curve, though single readings can be large; an effect the other way counts as inactive or inconclusive.

Cc1nc2cnc(OCc3ccccc3)nc2n(C)c1=O	none (no result: BAZ2B inh, JMJD2A Tudor, HP1b binding inh)
CCN(CC)S(=O)(=O)c1ccc2c(c1)N(CC(=O)Nc1ccc(Cl)cc1)C(=O)C1CCCN21 (centres undefined)	G9a block inconclusive (no result: Sfp PPTase inh)
C=CCn1c(=O)c2ccccc2n2c(SCC(=O)c3ccccc3)nnc12	G9a block 22.4µM
COCC(C)Nc1nc(C)c(C(C)=O)s1 (centres undefined)	BAZ2B inh inconclusive, G9a block 45µM
O=c1cnc2cnc(Oc3cccc(Cl)c3)nc2n1C[C@H]1CCCO1	none (no result: BAZ2B inh, JMJD2A Tudor, HP1b binding inh)
CCOC(=O)c1ccc(S(=O)(=O)Nc2ccc(N3CCOCC3)cc2)cc1	G9a block 79µM
C=CCn1c(SCC(=O)c2ccc(O)c(O)c2)nnc1-c1cccc(Cl)c1	BAZ2B inh 50µM, JMJD2A Tudor inconclusive (no result: Sfp PPTase inh)
CSc1nc(NCCN(C)C)c2sc3nc(-c4ccco4)c4c(c3c2n1)CCC4	JMJD2A Tudor 89µM, HP1b binding inh inconclusive (no result: BAZ2B inh, Sfp PPTase inh, G9a block)
COc1cccc2cc(-c3nc(Nc4cccc(C)c4)sc3C)c(=O)oc12	none (no result: Sfp PPTase inh)
Cc1cccc(CN2CCN(CC(=O)N3CCCC3)C2=O)c1	none
O=C(CSc1cn(CC(=O)N2CCCCC2)c2ccccc12)NCC1CCCO1 (centres undefined)	JMJD2A Tudor 50.1µM
COC(=O)c1ccc2c(=O)n(Cc3ccc(C(=O)NCCCN4CCC(C)CC4)cc3)c(=S)[nH]c2c1	G9a block 35.5µM
Cc1ccc(-c2nc(S(=O)(=O)c3ccc(C)cc3)c(SCC(N)=O)o2)cc1	G9a block 25.1µM
Cc1cc(C)cc(OCC(=O)OCC(=O)c2cc(C)n(C3CC3)c2C)c1	none (no result: G9a block)
O=C(C[n+]1ccccc1)c1ccc(NC(=O)c2ccccc2)cc1	JMJD2A Tudor inconclusive, G9a block 15.8µM
CCOc1cccc(OCCOCCNC(C)(C)C)c1	BAZ2B inh 45µM, JMJD2A Tudor 22µM, G9a block 14µM
CSc1nc(-c2ccco2)cc(C(F)(F)F)c1C#N	G9a block 25µM
CCN1CC2([N+](=O)[O-])C=CC(=O)C([N+](=O)[O-])(C1)C2CC(=O)c1ccccc1 (centres undefined)	BAZ2B inh inconclusive, JMJD2A Tudor inconclusive, G9a block inconclusive
COc1cccc(N=Nc2c(C)[nH]n(-c3ccccc3)c2=O)c1	BAZ2B inh 6.3µM, JMJD2A Tudor inconclusive, HP1b binding inh inconclusive, G9a block 7.9µM
COc1ccc(NC(=O)C2CC(=O)n3ncnc3N2)cc1 (centres undefined)	none
CCOc1cccc(C2C(C(=O)c3cccs3)=C(O)C(=O)N2Cc2cccnc2)c1 (centres undefined)	G9a block 56µM
Cc1ccccc1-c1nnc(-c2ccc(Cl)cc2)o1	none
COc1cc([N+](=O)[O-])cc(/C=N/NC(=O)Cn2nc(C)cc2C)c1O	BAZ2B inh 71µM, JMJD2A Tudor 79µM
CCN(CC)C(=O)[C@H]1C[C@H](CC(=O)NCCc2ccccn2)C(=O)N2CCc3c([nH]c4ccc(Cl)cc34)[C@]12C	none (no result: BAZ2B inh, Sfp PPTase inh, G9a block)
O=C(Cc1sc(Nc2ccccc2)nc1-c1ccccc1)NCc1ccccn1	Sfp PPTase inh 14µM, JMJD2A Tudor inconclusive, G9a block 35µM
COc1cccc(C(=O)c2cn(CC(=O)NCc3ccccc3)c3nc(C)ccc3c2=O)c1	JMJD2A Tudor inconclusive (no result: Sfp PPTase inh)
O=C(CSc1nnc(NC2CCCCC2)s1)Nc1ccc2c(c1)C(=O)c1ccccc1C2=O	BAZ2B inh inconclusive (no result: G9a block)
Cc1cc(C)cc(OCC(=O)N(Cc2ccc(N(C)C)cc2)C2CCS(=O)(=O)C2)c1 (centres undefined)	BAZ2B inh 40µM, JMJD2A Tudor 63µM, HP1b binding inh inconclusive
Cc1ccc2nc(N(CCN(C)C)C(=O)c3ccc4c(c3)OCCO4)sc2c1	BAZ2B inh inconclusive, JMJD2A Tudor inconclusive, G9a block 45µM
CCn1c2ccccc2c2nnc(SCC(=O)NC3CCS(=O)(=O)C3)nc21 (centres undefined)	G9a block 40µM
CCOc1ccc(Br)cc1S(=O)(=O)Nc1ccc(N2CCOCC2)cc1	BAZ2B inh inconclusive, G9a block 11.2µM
COc1cc(/C=N/N2CCN(c3ccccc3OC)CC2)ccc1OC(C)=O	BAZ2B inh inconclusive
COC(=O)c1ccc(C2NC(c3ccc4c(c3)OCO4)=CC(c3ccccc3O)N2)cc1 (centres undefined)	none (no result: BAZ2B inh, Sfp PPTase inh, G9a block)
CC(=O)Nc1ccc(N=Cc2c(O)ccc3ccccc23)cc1	G9a block 1.8µM
FC(F)(F)c1ccccc1-c1ccc2ncnc(NC3CCNCC3)c2c1	none (no result: BAZ2B inh, JMJD2A Tudor, HP1b binding inh, G9a block)
CCc1ccc(-c2cc(C(=O)N/N=C/c3ccccn3)[nH]n2)cc1	none
COc1cc(NC(=O)COC(=O)C2CC(O)CN2S(=O)(=O)c2ccc(Cl)cc2)c(C)cc1[N+](=O)[O-] (centres undefined)	none (no result: BAZ2B inh, Sfp PPTase inh, G9a block)
COc1ccc(/C=C(\C#N)C(=O)NC(C)c2ccccc2)cc1O (centres undefined)	none
CN(C)c1ccc(CN(C(=O)c2cc3ccccc3oc2=O)C2CCS(=O)(=O)C2)cc1 (centres undefined)	BAZ2B inh inconclusive
CCC(C)C1NC(=O)C(CCNCS(=O)(=O)O)NC(=O)C(NC(=O)C(CCNCS(=O)(=O)O)NC(=O)C(NC(=O)C(CCNCS(=O)(=O)O)NC(=O)CCCCC(C)C)C(C)O)CCNC(=O)C(C(C)O)NC(=O)C(CCNCS(=O)(=O)O)NC(=O)C(CCNCS(=O)(=O)O)NC(=O)C(C(C)CC)NC1=O (centres undefined)	none (no result: BAZ2B inh, JMJD2A Tudor, HP1b binding inh)
Cc1cc(C)cc(N(C(=O)CNS(=O)(=O)c2ccccc2)C(C(=O)NCc2ccccc2)c2ccc(C)o2)c1 (centres undefined)	G9a block inconclusive
COC(=O)c1ccc(COc2ccccc2/C=C(\C#N)C(=O)Nc2ccc(C)cc2)cc1	none
O=C(NNCc1ccccc1)c1ccccn1	JMJD2A Tudor inconclusive (no result: BAZ2B inh, Sfp PPTase inh, G9a block)
COc1cc(CNc2ccc(N3CCOCC3)cc2)cc(Br)c1OC	BAZ2B inh 39.8µM, Sfp PPTase inh inconclusive, JMJD2A Tudor 39.8µM, HP1b binding inh inconclusive, G9a block 17.8µM
COc1c(Cl)cc(Br)c(OC)c1C(=O)NC(=O)Nc1nc(C)cc(C)n1	none
Cc1cc(C)cc(NC(=O)c2cnn(-c3ccccc3)c2C2CCNCC2)c1	G9a block 40µM
O=C(N/N=C/c1ccc(C(=O)O)cc1)C1=NNC(c2ccccc2)(c2ccccc2)C1	BAZ2B inh inconclusive, JMJD2A Tudor 79.4µM
CCOC(=O)C=C(C(=O)OCC)C(=O)OCC	Sfp PPTase inh 18µM, HP1b binding inh inconclusive, G9a block 13µM
C/C(=N\NC(=O)c1ccccn1)C12CC3CC(CC(C3)C1)C2	BAZ2B inh 50µM, JMJD2A Tudor inconclusive, G9a block inconclusive
COc1cc(C(=O)Nc2nonc2-c2ccc(Cl)cc2)cc(OC)c1OC	none (no result: Sfp PPTase inh)
COc1cccc(Cn2c(=O)c(C)nc3cnc(OC)nc32)c1	none (no result: BAZ2B inh, JMJD2A Tudor, HP1b binding inh)
CCOCCCNCC(=O)NCC1CCCCC1	BAZ2B inh 50µM, JMJD2A Tudor 20µM, HP1b binding inh inconclusive, G9a block 20µM
